Reference: PubChem BioAssay AID1863 (Southern Research Specialized Biocontainment Screening …, 2009)
In all, about 300,000 compounds went through this assay and about 480 (0.16%) were called active.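 Rule for the calls: active = inhibition over 29.93%, a cutoff 3 SD above the screen mean, later confirmed by dose response; inconclusive = inhibition over 29.93% but no dose response follow-up; inactive = inhibition at most 29.93% or unconfirmed.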 These entries were drawn from the full list. Entries with a potency or affinity are not part of this list.

Assay: inhibitors of PhoP regulon expression, primary screen, Salmonella Typhimurium, GFP reporter (AID 1863);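 note: 0% = low Mg2+ inducing control and 100% = high Mg2+ repressing control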
Settings: S. Typhimurium PhoP-regulated promoter GFP reporter, 4 h; at 50 µM; hits give high values

inhibition, inactive:
N#Cc1ccccc1CSCCNC(=O)Cc1c(F)cccc1Cl -5.66%
COc1cccc(Cn2c(C3CC3)nc3ccc(NC(=O)c4ccco4)cc3c2=O)c1 -9.67%
Cc1ccc(-c2nn(-c3ccccc3)cc2CSC(=N)N)cc1 2.16%
O=C(O)Cc1cn(-c2ccccc2)nc1-c1ccccc1 -1.05%
OCc1cn(-c2ccccc2)nc1-c1ccc(Br)cc1 -1.5%
OCc1cn(-c2ccccc2)nc1-c1ccc(-c2nn(-c3ccccc3)cc2CO)cc1 14.7%
CC1=Nn2c(nc3sc4c(c3c2=O)CCCC4)SC1 -2.64%
Cc1cnc(NC(=O)c2ccncc2)s1 1.84%
C=CCOC(=O)C1=C[C@@H](c2ccc(Br)cc2)[C@H](CCCO)[C@@H](OCC)O1 -3.82%
COc1cc(NS(=O)(=O)c2ccc(NS(=O)(=O)c3ccc(C)cc3)cc2)nc(OC)n1 12.1%
COCC(=O)Nc1ccc(N2CCN(c3ccccc3)CC2)c(F)c1 21.5%
Cc1ccc(SCCc2ccc(C)nc2)cc1 9.59%
COCCCNC(=S)NNC(=O)c1ccccn1 8.59%
CCNC(=S)NNC(=O)c1ccccc1Cl 8.03%
C=CCOC(=O)C1=C(C)NC(SCC(=O)Nc2nccs2)=C(C#N)C1c1cccs1 (centres undefined) -14.1%
CCOC(=O)Cn1cnc2sc(C(=O)OC)c(C)c2c1=O -1.36%
O=C(CCS(=O)(=O)c1ccccc1)Nc1ncc([N+](=O)[O-])s1 11.2%
O=C(Nc1ncc([N+](=O)[O-])s1)c1ccccc1Br -1.22%
Cc1ccc(NC(=O)Nc2ccccc2)cc1[N+](=O)[O-] -2.21%
O=C(Nc1ccc(Cl)c(Cl)c1)Nc1ccccc1C(=O)O 4.95%
O=C(Nc1ccc(Cl)c(Cl)c1)Nc1ccccn1 8.31%
O=C(Nc1ccccc1)Nc1ccc(F)c([N+](=O)[O-])c1 8.9%
CCN(CC)P(=O)(c1ccccc1)c1c(C)nc2ccccn12 (centres undefined) -1.09%
CC12CCC(C(=O)NC3CCCC3)(CC1=O)C2(C)C (centres undefined) -12.7%
COc1ccc(-c2nnn(CC(=O)N(CC3CCCO3)C(C(=O)NC(C)(C)C)c3ccco3)n2)cc1OC (centres undefined) 2.77%
COCCCNC(=O)CN(c1cc(Cl)cc(Cl)c1)S(C)(=O)=O -4.71%
N#CCOc1nc(N2CCOCC2)nc(N2CCOCC2)n1 -1.4%
COc1ccc(CN(CC(=O)NCC2CCCO2)C(=O)CNS(=O)(=O)c2ccc(C)cc2)cc1 (centres undefined) -1.33%
CC(NC(=O)C1CCN(S(=O)(=O)c2ccc3nc4c(c(C(=O)O)c3c2)CCCC4)CC1)c1ccccc1 (centres undefined) -8.3%
CCN(CC)S(=O)(=O)c1ccc(OC)c(NS(=O)(=O)Cc2ccccc2)c1 6.46%
O=C(O)c1cccc(Nc2ncnc3sccc23)c1 -0.32%
COc1ccccc1N1CCN(CC(=O)c2c(C)[nH]c3cc(C)ccc23)CC1 -0.55%
CC(C)c1nnc(NC(=O)c2ccc(S(=O)(=O)N3CCOCC3)cc2)s1 -9.01%
O=C(NCCC1=CCCCC1)c1ccc2c(c1)N(Cc1ccccc1)C(=O)CS2 6.9%
CCOC(=O)c1ccc2c(c1)n(CC)c(/C=C/N(C)c1ccccc1)[n+]2CC -11%
CCn1c(/C=C/N(C)c2ccccc2)[n+](CC)c2ccc(Cl)cc21 -2.39%
COc1ccc(C(=O)N2CCN(Cc3ccccc3)CC2)cc1[N+](=O)[O-] -3.7%
O=C(NCCCn1ccnc1)c1ccc(Br)cc1 12.6%
Cc1ccc(S(=O)(=O)Nc2ccc(O)c3ncccc23)cc1 10.5%
O=C(Oc1ccc(Cl)c2cccnc12)c1ccco1 19.6%
Clc1cc2cccnc2c2ccccc12 2.15%
O=c1oc2ccccc2c(O)c1Cc1cc(Cl)c2cccnc2c1O -10%
Oc1c(Cl)cc(CN2CCCCC2)c2cccnc12 14.1%
O=C(Oc1c(Cl)cc(Cl)c2cccnc12)c1cccs1 14.3%
Cc1ccc(S(=O)(=O)Nc2ccc(O)c3cccnc23)cc1 6.3%
Oc1c(I)cc(I)c2cccnc12 -1.32%
CCC(=O)c1cc2c(cc1NC(=O)c1ccccc1)OCCO2 5.62%
CN(C)S(=O)(=O)c1ccc(N2CCCC2)c(C(=O)Nc2nc(-c3ccc(F)c(F)c3)cs2)c1 3.09%
Cc1ccc(CN2C(=O)NC(Cc3c[nH]c4ccccc34)C2=O)cc1 (centres undefined) 4.26%
COC(=O)c1cc(NC(=O)CC2SCCNC2=O)cc(C(=O)OC)c1 (centres undefined) -10.7%
COc1ccc(/C=N/Nc2cc(N(C)C)nc(N(C)C)n2)cc1 -15.8%
CC(C)(C)c1ccc(C(=O)N2CCC(C(=O)NCc3ccncc3)CC2)cc1 -6.15%
O=C(NCc1cccs1)c1cc(S(=O)(=O)N2CCCCC2)ccc1Cl 2.07%
COc1cc(C(=O)NCc2cccc3ccccc23)ccc1OCc1ccccc1 -2.04%
COc1ccc(/C(N)=N/O)c(OC)c1 -1.42%
Nc1ccc(-n2ccnc2)cc1 1.57%
CCOc1ccc(CSC(=N)N)cc1[N+](=O)[O-] 41%
CCCOc1ccc(Br)cc1CSC(=N)N 55.8%
CCCCOc1ccc(CSC(=N)N)cc1Cl 0.89%
CCOc1ccc(Br)cc1CSC(=N)N 26.3%
COc1ccc(CSC(=N)N)cc1[N+](=O)[O-] 5.38%
COc1ccc(Br)cc1CSC(=N)N 5.81%
C/C(=N\NC(=O)CNC(=O)c1ccc(F)cc1)c1ccco1 4.52%
Cc1ccc(NC(=O)N[C@@H](CC(C)C)C(=O)O)c(C)c1 -7.38%
